SARS PLpro yeast-1: inhibitors of SARS-CoV papain-like protease in yeast | 330,000 tested, 0.19% active | Potency, µM (doses to about 32.9 µM), without a hit: at the highest dose activity, positive = growth rescue, hits mostly activators | AID 485353 | S. cerevisiae expressing SARS-CoV PLpro, growth rescue; calls by dose curve; further: potency means the concentration at half of the fitted maximal effect; 0% is about no effect; nearly all actives have a fitted effect of over 55% in size
CHX counter: affects cycloheximide protein synthesis inhibition readout, counter-screen; cell reporter, cycloheximide protein synthesis inhibition counterscreen; max response, %; 300,000 tested, 12% active; AID 2314; in the data active means max response mostly above about 13%, no sharp cut-off; inactive means mostly below about 14%; further: read at 38.3 µM for the half of the compounds with a filed dose; 0% is about no effect
LmPK inhibitor: inhibitors of Leishmania mexicana pyruvate kinase | purified LmPK, Kinase-Glo ATP luminescence, 1 h | Potency, µM (top dose mostly 57.5 µM), inactives show at the highest dose activity change, negative = inhibition, hits mostly inhibitors | 290,000 tested, 0.37% active; further: potency means the concentration at half of the fitted maximal effect; on the % scale 0 is the no-effect control and ±100 the full control effect
Target sequence (Q27686 whole entry, looked up): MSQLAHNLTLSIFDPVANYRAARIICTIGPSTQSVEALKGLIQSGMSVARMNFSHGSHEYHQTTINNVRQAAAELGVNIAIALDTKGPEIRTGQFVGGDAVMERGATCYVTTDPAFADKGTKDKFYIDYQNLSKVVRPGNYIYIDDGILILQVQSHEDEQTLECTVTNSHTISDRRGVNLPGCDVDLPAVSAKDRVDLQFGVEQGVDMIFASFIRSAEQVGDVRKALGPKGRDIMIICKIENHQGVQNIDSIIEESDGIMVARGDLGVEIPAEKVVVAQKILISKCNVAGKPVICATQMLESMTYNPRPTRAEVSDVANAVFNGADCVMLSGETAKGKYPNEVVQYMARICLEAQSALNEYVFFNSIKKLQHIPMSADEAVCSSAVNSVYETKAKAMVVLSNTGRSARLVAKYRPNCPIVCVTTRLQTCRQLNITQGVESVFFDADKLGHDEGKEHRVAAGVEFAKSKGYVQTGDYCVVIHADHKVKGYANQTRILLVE
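Kinase-Glo luminescence read after 1 h RT reaction of 0.1 nM LmPK with 0.5 mM PEP and 0.1 mM ADP. Activity scaled between uninhibited and enzyme-free controls.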
NS1 function inh: inhibitors of influenza NS1 protein function; Potency, µM (titrated, usually from 46.1 µM), for the others: at the highest dose activity, positive = more growth; 270,000 tested, 0.4% active; calls by dose curve; further: potency means the concentration at half of the fitted maximal effect; actives are rising curves; nearly all actives have a fitted effect of over 50% in size
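A cell-based growth assay was used: compounds that relieve NS1-induced slow growth of budding yeast raise OD600. Assay medium was yeast nitrogen base with ammonium sulphate and -URA supplement, pH 6.0, with 2% galactose.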
Shiga toxin inh: inhibitors of Shiga toxin in Vero cells; Vero cells, Shiga toxin protein synthesis inhibition reporter; inhibition, % at 38.7 µM; 290,000 tested, 9.2% active; in the data active means inhibition mostly above about 28%, no sharp cut-off; inactive means mostly below about 43%; further: 0% is about no effect
Tb PYK inh: blocks Trypanosoma brucei pyruvate kinase; TbPYK enzyme, Kinase-Glo Plus ATP luminescence, 45 min; Q57TT1; 410,000 tested, 0.12% active; Potency, µM (highest dose often 76.8 µM), without a hit: at the top dose activity, negative = inhibition, most hits filed as inhibitors; further: potency means the concentration at half of the fitted maximal effect; on the % scale 0 is the no-effect control and ±100 the full control effect; nearly all actives have a fitted effect of over 50% in size
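ADP (130 uM final) triggers the TbPYK reaction after compound addition; incubation is 45 min at room temperature. Kinase-Glo Plus is then added and luminescence imaged. Normalized data are fitted to concentration-effect curves.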
SARS PLpro yeast-2: Rescues yeast growth by inhibiting SARS-CoV PLpro; calls only; AID 652038; shares compounds with SARS PLpro yeast-1; 1,000 tested, 19% active; yeast expressing SARS-CoV PLpro, growth phenotype rescue; call rule not given here
Starred values were filed as active, the others as inactive; i = inactive; ? = inconclusive; / = not tested or not shown; + = active, no number. The sample as a whole holds a higher share of hits than the screen did. Unless noted, the call rests on the fitted dose curve; in most records, active means well fitted curve in the direction sought with a large enough effect; inconclusive means small, poorly fitted or top-dose-only effect, or another doubt; inactive means no such curve, though single readings can be large; an effect the other way counts as inactive or inconclusive.

SMILES | SARS PLpro yeast-1 | CHX counter | LmPK inhibitor | NS1 function inh | Shiga toxin inh | Tb PYK inh | SARS PLpro yeast-2
O=C(N/N=C/c1ccc(Br)s1)c1ccncc1 | 1% | 13 | 2% | / | -8 | -2% | /
NC(=O)COc1ccc(C(=O)NCC2(N3CCOCC3)CCCCC2)cc1 | -1% | / | / | / | / | 0% | /
CCOc1ccc(S(=O)(=O)c2cc3cccc(OCC)c3oc2=O)cc1 | / | / | / | / | / | -1% | /
COc1ccc(NC(=O)CSC2=Nc3ccccc3C3=NC(CC(=O)NCc4ccc5c(c4)OCO5)C(=O)N23)cc1 (stereo unspecified) | / | / | / | / | / | 5% | /
CCN1C(=O)C(CC(=O)NCCc2ccccc2)N(NC(=O)c2ccc(Br)cc2)C1=S (stereo unspecified) | / | / | / | / | / | -10% | /
CC(C)c1ccc(NC(=O)CN2C(=O)NC3(CCCC3)C2=O)cc1 | 3.5µM* | 0 | -9% | 18% | 12 | 0% | i
Cc1ccc(S(=O)(=O)N[C@@H](C)C(=O)N2CCC(C(=O)N[C@@H](Cc3ccccc3)C(=O)O)CC2)cc1 | 2% | -3 | 2% | -11% | 14 | 0% | /
COC(=O)C1(S(=O)(=O)c2cc(Br)cc3c2N(C(C)=O)CC3)CC1 | ? | -1 | -1% | 2% | -12 | -9% | i
COc1cccc(NC(=O)CN(C)C(=O)c2ccc3[nH]c4c(c3c2)CC(C)CC4)c1 (stereo unspecified) | -3% | / | / | / | / | -2% | /
OC[C@@H]1O[C@@H](Oc2ccc(O)cc2)[C@H](O)[C@@H](O)[C@@H]1O | / | -2 | / | / | 8 | / | /
O=C(CCNC(=O)c1ccccc1Cl)Nc1ccc(Cl)c(C(F)(F)F)c1 | 3.5µM* | 4 | -2% | -17% | -7 | 5% | i
O=[N+]([O-])c1ccc(Oc2cccc3cccnc23)c([N+](=O)[O-])c1 | / | -2 | 2% | -18% | -8 | -12% | i
Cc1onc(-c2ccccc2)c1C(=O)N1CCN(c2ncccc2C(F)(F)F)CC1 | 4% | 0 | 6% | -31% | -3 | -4% | /
COc1ccc(Cc2c(-c3ccco3)nc3ccc(Cl)cn23)c(C)c1 | / | / | / | / | / | -28% | /
CCC(=O)NC(c1cccs1)c1cc([N+](=O)[O-])c2cccnc2c1O (stereo unspecified) | ? | -3 | 1% | -23% | -11 | 0% | i
CCOCC(=O)Nc1cc(C(=O)Nc2ccccc2)ccc1Cl | -9% | 14 | -27% | -36% | 18 | 0% | /
O=C(COC(=O)CCc1nc2ccccc2s1)Nc1ncc(Cl)cc1Cl | 0% | -2 | 2% | -18% | 13 | -3% | /
COc1ccccc1C(CNC(=O)c1ccc(S(=O)(=O)N2CCCCC2)cc1)N(C)C (stereo unspecified) | 2% | / | / | / | / | 0% | /
CC(C)c1cccc(C(C)C)c1OC(=O)[C@H]1OC(c2ccc(Br)cc2)=C[C@@H]1c1ccc(Br)cc1 | 0% | / | / | / | / | 2% | /
C/C(CC(c1ccccc1)c1c(O)c2ccccc2oc1=O)=N\NC(N)=S (stereo unspecified) | 11µM* | -1 | 4% | 3% | 26 | -15% | i
Cc1ccccc1NC(=O)/C(=C\c1cccs1)NC(=O)c1ccco1 | ? | 1 | 2% | -3% | -3 | -1% | i
COc1cc2oc(=O)c(CC(=O)NCCc3ccccc3)c(C)c2cc1Cl | / | / | / | / | / | -4% | /
COc1ccc(NC(=O)N2CCC(n3nnc4cc(C)ccc43)CC2)cc1 | ? | 5 | 1% | 0% | 2 | 0% | i
O=c1cc(CO)oc(C(Nc2ccccn2)c2ccccc2Cl)c1O (stereo unspecified) | 13µM* | 11 | 0% | / | -8 | -14% | i
CNc1nc(-c2ccccn2)nnc1-c1ccccc1 | ? | 4 | -4% | -44% | 22 | 2% | i

Assay outcomes deposited in PubChem by National Center for Advancing Translational Sciences (NCATS).
